The results in this text go back to PMC7862700, “An all-to-all approach to the identification of sequence-specific readers for epigenetic DNA modifications on cytosine”.

Holding throughout (test): DAPPL (digital affinity profiling via proximity ligation, sequencing); 10 mM Tris-HCl pH 7.5, 50 mM NaCl, 1 mM DTT, 4% glycerol, room temperature, 30 min; GST-TFs on glutathione beads, 16-mer random dsDNA library, 0.1% formaldehyde crosslink after washing; high values mean tight binding
One assay has as its target T1, FEV (Homo sapiens, UniProt Q99581 1-238).
T1 sequence: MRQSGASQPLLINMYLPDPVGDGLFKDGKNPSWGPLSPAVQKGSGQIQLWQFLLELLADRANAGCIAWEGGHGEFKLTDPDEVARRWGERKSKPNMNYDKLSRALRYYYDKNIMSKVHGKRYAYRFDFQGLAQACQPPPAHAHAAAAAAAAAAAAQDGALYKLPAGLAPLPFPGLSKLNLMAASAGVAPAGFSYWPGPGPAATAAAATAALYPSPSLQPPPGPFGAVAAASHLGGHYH
The following applies: protein: recombinant; tags: N-terminal GST; dsDNA, one strand shown. The method in brief: (§1)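 Yeast served to express human transcription factors as GST fusions, which were then captured on glutathione beads and labelled with DNA barcodes. Pooled with a tag-only sample, they were incubated with 200 nmole of a 16-mer random double-stranded DNA library for 30 min at room temperature in Tris/NaCl/DTT/glycerol buffer, washed, crosslinked with 0.1% formaldehyde, ligated by proximity, amplified by PCR and sequenced. Dividing each hexamer's read frequency for a factor by its frequency for the tag-only sample gives the binding signal.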

The target in the next assay is ETV5 (Homo sapiens, UniProt P41161 1-510). The following applies: protein: recombinant; tags: N-terminal GST; dsDNA, one strand shown. The method in brief: as §1
For the next assay, the target named is HSF1 (Homo sapiens, UniProt Q00613 1-529). The conditions noted are these: protein: recombinant; tags: N-terminal GST; chain copies: 3; dsDNA, one strand shown. The method in brief: as §1
Another assay addresses T2, SPIC (Homo sapiens, UniProt Q8N5J4 1-248).
T2 sequence: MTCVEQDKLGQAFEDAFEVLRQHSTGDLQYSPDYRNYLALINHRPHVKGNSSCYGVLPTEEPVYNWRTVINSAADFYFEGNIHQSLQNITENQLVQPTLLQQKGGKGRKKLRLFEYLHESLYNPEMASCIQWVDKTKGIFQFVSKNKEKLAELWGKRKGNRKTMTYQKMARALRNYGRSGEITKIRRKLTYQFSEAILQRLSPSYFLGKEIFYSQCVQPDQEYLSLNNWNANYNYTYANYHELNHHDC
The conditions noted are these: protein: recombinant; tags: N-terminal GST; dsDNA, one strand shown. The essentials:
as §1

A further assay concerns the target ELF4 (Homo sapiens, UniProt Q99607 1-663). The following applies: protein: recombinant; tags: N-terminal GST; dsDNA, one strand shown. The method in brief:
as §1

The next assay concerns the target T3, ELK4 (Homo sapiens, UniProt P28324-2 1-405).
T3 sequence: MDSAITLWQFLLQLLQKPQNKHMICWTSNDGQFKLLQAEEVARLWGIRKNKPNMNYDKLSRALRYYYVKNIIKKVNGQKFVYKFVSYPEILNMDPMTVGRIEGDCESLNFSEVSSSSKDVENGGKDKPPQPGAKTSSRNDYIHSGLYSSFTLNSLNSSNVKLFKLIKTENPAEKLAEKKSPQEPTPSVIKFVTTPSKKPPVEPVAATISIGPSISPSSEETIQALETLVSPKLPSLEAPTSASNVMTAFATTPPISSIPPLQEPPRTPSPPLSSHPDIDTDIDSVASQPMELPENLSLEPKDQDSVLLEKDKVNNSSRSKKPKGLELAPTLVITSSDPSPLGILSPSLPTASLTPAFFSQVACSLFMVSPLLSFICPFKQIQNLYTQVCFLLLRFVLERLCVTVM
The conditions noted are these: protein: recombinant; tags: N-terminal GST; dsDNA, one strand shown. The method in brief: as §1

A further assay has as its target T4, ETV2 (Homo sapiens, UniProt O00321 1-342).
T4 sequence: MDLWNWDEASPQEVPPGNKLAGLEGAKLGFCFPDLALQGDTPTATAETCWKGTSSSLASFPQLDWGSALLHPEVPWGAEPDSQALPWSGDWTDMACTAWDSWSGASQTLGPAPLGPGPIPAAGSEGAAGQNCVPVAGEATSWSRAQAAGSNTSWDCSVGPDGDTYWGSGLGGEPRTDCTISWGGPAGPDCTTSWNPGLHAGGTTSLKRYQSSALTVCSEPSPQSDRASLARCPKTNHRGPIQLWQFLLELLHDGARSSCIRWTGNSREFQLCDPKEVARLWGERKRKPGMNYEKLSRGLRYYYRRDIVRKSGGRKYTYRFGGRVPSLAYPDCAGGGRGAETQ
The conditions noted are these: protein: recombinant; tags: N-terminal GST; dsDNA, one strand shown. The essentials:
as §1

A further assay concerns the target T5, ELF3 (Homo sapiens, UniProt P78545 1-371).
T5 sequence: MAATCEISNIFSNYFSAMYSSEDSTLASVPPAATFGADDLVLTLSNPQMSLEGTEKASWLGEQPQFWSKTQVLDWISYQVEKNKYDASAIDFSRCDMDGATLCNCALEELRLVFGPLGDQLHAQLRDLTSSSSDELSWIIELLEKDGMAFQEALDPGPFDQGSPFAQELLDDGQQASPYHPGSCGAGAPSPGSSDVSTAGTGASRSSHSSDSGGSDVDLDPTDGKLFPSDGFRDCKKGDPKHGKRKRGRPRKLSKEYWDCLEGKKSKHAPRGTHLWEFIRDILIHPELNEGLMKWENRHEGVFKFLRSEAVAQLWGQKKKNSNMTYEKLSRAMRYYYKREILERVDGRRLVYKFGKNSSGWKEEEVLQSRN
The conditions noted are these: protein: recombinant; tags: N-terminal GST; dsDNA, one strand shown. The essentials:
as §1

The target in the next assay is CRX (Homo sapiens, UniProt O43186 1-299). The conditions noted are these: protein: recombinant; tags: N-terminal GST; dsDNA, one strand shown. The method in brief: as §1
In the next assay the target is ETV1 (Homo sapiens, UniProt P50549 1-477). The following applies: protein: recombinant; tags: N-terminal GST; dsDNA, one strand shown. The method in brief: as §1
In the next assay the target is T6, ERF (Homo sapiens, UniProt P50548 1-548).
T6 sequence: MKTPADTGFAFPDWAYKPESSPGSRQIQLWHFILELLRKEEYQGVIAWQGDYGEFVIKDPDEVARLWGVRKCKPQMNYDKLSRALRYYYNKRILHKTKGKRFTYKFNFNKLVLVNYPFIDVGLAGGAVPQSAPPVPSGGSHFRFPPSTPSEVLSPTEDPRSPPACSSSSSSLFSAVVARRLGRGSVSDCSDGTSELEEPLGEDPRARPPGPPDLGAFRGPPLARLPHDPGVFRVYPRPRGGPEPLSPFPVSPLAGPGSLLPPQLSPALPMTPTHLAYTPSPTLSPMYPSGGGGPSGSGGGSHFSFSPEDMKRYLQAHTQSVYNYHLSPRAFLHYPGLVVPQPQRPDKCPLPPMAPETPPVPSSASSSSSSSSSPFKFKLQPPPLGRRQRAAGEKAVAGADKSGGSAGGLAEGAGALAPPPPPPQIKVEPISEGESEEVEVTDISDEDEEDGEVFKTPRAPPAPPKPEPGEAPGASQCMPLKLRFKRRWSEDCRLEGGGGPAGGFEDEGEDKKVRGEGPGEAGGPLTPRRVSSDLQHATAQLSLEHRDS
The conditions noted are these: protein: recombinant; tags: N-terminal GST; dsDNA, one strand shown. The essentials:
as §1

The next assay addresses T7, ETV3L (Homo sapiens, UniProt Q6ZN32 1-361).
T7 sequence: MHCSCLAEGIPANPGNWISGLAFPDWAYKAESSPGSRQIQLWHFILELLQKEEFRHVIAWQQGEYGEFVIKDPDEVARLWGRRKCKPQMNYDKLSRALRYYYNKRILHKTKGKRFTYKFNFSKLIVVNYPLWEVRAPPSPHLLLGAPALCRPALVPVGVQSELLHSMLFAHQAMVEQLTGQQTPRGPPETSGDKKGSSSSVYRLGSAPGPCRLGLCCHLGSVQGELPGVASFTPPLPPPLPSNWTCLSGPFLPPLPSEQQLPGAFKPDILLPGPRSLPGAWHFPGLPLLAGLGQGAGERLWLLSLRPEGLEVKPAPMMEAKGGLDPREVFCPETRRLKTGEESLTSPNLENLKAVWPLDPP
The following applies: protein: recombinant; tags: N-terminal GST; dsDNA, one strand shown. The essentials: as §1

For another assay, the target named is T8, ETS2 (Homo sapiens, UniProt P15036 1-469).
T8 sequence: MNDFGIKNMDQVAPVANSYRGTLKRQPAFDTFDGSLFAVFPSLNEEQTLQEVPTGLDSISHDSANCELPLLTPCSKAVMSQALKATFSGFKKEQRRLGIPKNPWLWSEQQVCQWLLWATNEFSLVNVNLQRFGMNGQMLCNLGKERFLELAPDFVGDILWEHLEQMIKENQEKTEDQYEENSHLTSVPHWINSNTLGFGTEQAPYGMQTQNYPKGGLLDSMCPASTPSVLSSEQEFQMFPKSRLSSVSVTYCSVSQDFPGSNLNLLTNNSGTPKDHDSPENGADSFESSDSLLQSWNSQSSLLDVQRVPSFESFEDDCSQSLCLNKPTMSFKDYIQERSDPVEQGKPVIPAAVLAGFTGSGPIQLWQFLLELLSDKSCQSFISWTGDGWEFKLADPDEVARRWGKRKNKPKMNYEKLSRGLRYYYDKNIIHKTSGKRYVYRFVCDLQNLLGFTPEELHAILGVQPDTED
The conditions noted are these: protein: recombinant; tags: N-terminal GST; dsDNA, one strand shown. The essentials: as §1

A further assay concerns the target T9, SPDEF (Homo sapiens, UniProt O95238 1-335).
T9 sequence: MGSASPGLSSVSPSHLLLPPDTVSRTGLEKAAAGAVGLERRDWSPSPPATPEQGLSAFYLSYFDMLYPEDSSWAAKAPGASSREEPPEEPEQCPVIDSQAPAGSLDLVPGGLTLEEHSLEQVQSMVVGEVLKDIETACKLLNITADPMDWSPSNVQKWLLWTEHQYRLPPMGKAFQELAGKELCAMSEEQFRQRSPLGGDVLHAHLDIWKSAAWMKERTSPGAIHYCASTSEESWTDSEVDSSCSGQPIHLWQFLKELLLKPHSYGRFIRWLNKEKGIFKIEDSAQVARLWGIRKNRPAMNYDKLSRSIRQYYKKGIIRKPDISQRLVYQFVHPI
The conditions noted are these: protein: recombinant; tags: N-terminal GST; dsDNA, one strand shown. The method in brief:
as §1

Another assay addresses T10, ETV7 (Homo sapiens, UniProt Q9Y603 1-341).
T10 sequence: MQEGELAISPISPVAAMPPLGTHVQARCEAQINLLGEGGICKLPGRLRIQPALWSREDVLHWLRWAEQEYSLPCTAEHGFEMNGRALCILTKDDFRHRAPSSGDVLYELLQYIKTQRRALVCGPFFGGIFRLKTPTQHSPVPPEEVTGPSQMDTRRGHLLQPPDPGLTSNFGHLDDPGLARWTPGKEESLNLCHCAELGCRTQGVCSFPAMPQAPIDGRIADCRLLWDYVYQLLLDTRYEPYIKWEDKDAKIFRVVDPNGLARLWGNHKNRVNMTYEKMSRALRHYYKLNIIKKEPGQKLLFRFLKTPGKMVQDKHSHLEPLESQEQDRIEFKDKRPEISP
The following applies: protein: recombinant; tags: N-terminal GST; dsDNA, one strand shown. The method in brief:
as §1

The target in the next assay is T11, ELF5 (Homo sapiens, UniProt Q9UKW6-2 1-255).
T11 sequence: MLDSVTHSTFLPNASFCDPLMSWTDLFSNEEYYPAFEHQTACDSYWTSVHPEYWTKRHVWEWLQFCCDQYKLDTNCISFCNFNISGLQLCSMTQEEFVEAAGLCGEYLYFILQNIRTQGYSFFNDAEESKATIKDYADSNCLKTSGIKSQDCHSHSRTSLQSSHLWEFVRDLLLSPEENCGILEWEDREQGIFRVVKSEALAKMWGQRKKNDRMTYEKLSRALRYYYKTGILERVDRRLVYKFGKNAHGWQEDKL
The conditions noted are these: protein: recombinant; tags: N-terminal GST; dsDNA, one strand shown. The method in brief:
as §1

The next assay addresses T12, ETV3 (Homo sapiens, UniProt P41162-2 1-143).
T12 sequence: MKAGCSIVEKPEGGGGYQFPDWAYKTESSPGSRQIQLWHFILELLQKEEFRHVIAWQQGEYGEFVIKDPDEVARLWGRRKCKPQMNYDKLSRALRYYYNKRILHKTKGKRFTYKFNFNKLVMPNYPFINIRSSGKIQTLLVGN
The conditions noted are these: protein: recombinant; tags: N-terminal GST; dsDNA, one strand shown. The essentials:
as §1

The next assay has as its target ETV6 (Homo sapiens, UniProt P41212 1-452). The conditions noted are these: protein: recombinant; tags: N-terminal GST; dsDNA, one strand shown. The method in brief:
as §1

Chain of ETV6 (P41212 whole entry): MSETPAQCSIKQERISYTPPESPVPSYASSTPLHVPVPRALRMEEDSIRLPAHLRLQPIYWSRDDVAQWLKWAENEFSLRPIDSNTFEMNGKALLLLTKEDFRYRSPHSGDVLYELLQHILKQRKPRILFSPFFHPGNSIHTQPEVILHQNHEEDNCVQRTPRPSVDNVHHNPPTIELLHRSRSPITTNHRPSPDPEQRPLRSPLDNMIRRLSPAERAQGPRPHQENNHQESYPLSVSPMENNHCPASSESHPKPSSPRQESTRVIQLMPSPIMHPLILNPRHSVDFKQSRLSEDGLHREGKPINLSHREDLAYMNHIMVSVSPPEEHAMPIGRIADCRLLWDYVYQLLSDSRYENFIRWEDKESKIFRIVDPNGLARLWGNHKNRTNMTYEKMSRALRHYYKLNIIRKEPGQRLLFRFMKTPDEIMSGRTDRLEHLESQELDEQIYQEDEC
Chain of ELF4 (Q99607 whole entry): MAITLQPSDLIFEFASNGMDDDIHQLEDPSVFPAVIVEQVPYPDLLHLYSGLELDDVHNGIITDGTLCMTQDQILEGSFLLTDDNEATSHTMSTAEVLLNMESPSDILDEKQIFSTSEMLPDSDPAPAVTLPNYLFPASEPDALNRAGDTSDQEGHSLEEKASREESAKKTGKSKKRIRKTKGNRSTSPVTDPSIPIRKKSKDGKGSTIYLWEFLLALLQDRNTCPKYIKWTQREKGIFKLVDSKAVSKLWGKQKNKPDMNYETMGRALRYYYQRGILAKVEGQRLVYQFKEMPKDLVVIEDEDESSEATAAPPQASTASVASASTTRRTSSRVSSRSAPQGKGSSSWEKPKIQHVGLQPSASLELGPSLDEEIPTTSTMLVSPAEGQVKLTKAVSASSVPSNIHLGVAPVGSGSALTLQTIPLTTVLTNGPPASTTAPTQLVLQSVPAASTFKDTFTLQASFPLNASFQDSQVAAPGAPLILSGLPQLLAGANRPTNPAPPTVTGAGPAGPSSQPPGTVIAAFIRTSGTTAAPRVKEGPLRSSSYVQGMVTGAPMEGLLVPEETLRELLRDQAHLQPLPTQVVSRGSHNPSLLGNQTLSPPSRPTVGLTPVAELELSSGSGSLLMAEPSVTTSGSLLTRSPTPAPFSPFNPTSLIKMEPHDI
Chain of ETV5 (P41161 whole entry): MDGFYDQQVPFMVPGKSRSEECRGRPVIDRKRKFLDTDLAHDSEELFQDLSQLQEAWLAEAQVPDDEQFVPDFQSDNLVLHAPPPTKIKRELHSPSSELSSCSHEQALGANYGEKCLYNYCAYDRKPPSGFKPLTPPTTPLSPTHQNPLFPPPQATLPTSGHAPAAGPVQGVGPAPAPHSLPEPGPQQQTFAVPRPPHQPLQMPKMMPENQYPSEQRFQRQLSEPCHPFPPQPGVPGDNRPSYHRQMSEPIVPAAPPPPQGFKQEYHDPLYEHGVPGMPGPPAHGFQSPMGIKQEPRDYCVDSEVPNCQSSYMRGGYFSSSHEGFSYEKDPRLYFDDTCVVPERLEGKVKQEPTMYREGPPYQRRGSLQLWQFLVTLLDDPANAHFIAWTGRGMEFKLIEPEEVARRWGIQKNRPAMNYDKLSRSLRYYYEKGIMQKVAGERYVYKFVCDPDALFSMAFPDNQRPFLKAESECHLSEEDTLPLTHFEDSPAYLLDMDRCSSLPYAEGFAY
Chain of HSF1 (Q00613 whole entry): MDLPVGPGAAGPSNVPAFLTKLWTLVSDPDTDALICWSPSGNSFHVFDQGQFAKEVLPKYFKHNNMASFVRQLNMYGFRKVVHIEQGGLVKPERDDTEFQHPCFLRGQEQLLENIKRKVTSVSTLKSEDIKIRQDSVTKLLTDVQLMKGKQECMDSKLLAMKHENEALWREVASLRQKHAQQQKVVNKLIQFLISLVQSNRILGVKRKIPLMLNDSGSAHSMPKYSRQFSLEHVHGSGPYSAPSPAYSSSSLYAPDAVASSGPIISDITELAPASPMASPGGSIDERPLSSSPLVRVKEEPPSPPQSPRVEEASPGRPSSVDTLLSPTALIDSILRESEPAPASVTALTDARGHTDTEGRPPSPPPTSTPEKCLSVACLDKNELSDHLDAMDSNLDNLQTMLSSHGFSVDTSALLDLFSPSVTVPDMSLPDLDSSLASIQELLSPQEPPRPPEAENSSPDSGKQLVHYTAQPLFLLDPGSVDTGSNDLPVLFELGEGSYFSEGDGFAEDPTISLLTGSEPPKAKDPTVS
Chain of ETV1 (P50549 whole entry): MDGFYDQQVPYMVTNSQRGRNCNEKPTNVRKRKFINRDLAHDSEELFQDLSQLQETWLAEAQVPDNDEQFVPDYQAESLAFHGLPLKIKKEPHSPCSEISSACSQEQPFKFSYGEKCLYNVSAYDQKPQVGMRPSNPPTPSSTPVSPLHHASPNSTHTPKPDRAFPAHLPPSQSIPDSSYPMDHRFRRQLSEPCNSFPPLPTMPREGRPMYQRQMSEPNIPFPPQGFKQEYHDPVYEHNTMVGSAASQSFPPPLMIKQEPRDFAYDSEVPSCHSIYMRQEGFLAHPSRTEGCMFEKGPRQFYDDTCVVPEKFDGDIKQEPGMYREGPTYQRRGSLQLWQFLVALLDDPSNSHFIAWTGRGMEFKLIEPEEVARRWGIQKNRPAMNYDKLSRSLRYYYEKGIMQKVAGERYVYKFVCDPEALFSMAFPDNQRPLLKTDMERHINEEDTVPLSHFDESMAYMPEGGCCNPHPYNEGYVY
Chain of CRX (O43186 whole entry): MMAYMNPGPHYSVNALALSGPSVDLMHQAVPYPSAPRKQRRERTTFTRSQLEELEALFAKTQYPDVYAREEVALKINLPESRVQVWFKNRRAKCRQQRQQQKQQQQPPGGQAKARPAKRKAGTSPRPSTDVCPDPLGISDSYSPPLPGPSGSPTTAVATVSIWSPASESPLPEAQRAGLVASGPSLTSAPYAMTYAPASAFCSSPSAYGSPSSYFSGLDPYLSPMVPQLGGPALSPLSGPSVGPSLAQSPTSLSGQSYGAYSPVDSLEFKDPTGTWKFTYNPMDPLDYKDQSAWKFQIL

As to TATTGG, the binding signal was 1.14 fold enrichment (6-mer frequency, TF over GST control) in the assay with FEV; 1.19 fold enrichment (6-mer frequency, TF over GST control) with ETV5; 1.2 fold enrichment (6-mer frequency, TF over GST control) in the assay with HSF1; 1.19 fold enrichment (6-mer frequency, TF over GST control) with SPIC; 1.21 fold enrichment (6-mer frequency, TF over GST control) with ELF4; 1.28 fold enrichment (6-mer frequency, TF over GST control) in the assay with ELK4. Besides, the binding signal in the assay with ETV2 was 1.14 fold enrichment (6-mer frequency, TF over GST control); with ELF3 it was 1.24 fold enrichment (6-mer frequency, TF over GST control); in the assay with CRX it was 1.4 fold enrichment (6-mer frequency, TF over GST control); with ETV1, 1.13 fold enrichment (6-mer frequency, TF over GST control); with ERF, 1.2 fold enrichment (6-mer frequency, TF over GST control); with ETV3L, 1.18 fold enrichment (6-mer frequency, TF over GST control). Also, the binding signal with ETS2 was 1.23 fold enrichment (6-mer frequency, TF over GST control); in the assay with SPDEF, 1.23 fold enrichment (6-mer frequency, TF over GST control); in the assay with ETV7, 1.19 fold enrichment (6-mer frequency, TF over GST control); in the assay with ELF5 it was 1.1 fold enrichment (6-mer frequency, TF over GST control); with ETV3, 1.17 fold enrichment (6-mer frequency, TF over GST control); in the assay with ETV6 it was 1.21 fold enrichment (6-mer frequency, TF over GST control).
